Laboratory results reported in PubChem BioAssay (NCATS).
Inconclusive results are not listed. Calls of active or inactive are those of the source. The call rests on the fitted dose curve; in most records, active means well fitted curve in the direction sought with a large enough effect; inconclusive means small, poorly fitted or top-dose-only effect, or another doubt; inactive means no such curve, though single readings can be large; an effect the other way counts as inactive or inconclusive.

Assays:
[1] = qHTS of pediatric cancer cell lines to identify multiple opportunities for drug repurposing: Primary screen for NB1643 cells (AID 1347099); further: nearly all actives have a fitted effect of over 50% in size; further: potency means the concentration at half of the fitted maximal effect
In short: (§1)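 Luminescence from CellTiter-Glo served as readout of metabolically active cells after 48 h compound exposure. Titrations: MIPE 11-point, from 0.78 nM; NPC 8-point, from 0.59 nM (final). Concentration-response curves came straight from the primary screen.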

[2] = qHTS of pediatric cancer cell lines to identify multiple opportunities for drug repurposing: Primary screen for LAN-5 cells (AID 1347100); further: potency means the concentration at half of the fitted maximal effect
In short: (§2)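 Cells (500-1,000/well) rested 5 h, then received compounds for 48 h; metabolically active cells were measured by CellTiter-Glo luminescence. Final concentrations spanned up to 46 µM (MIPE, 11-point) or 0.59 nM-46 µM (NPC, 8-point) in primary screens, 11-point in follow-ups.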

[3] = qHTS of pediatric cancer cell lines to identify multiple opportunities for drug repurposing: Primary screen for BT-12 cells (AID 1347101); further: nearly all actives have a fitted effect of over 25% in size; further: potency means the concentration at half of the fitted maximal effect
In short: as §2

[4] = qHTS of pediatric cancer cell lines to identify multiple opportunities for drug repurposing: Primary screen for Rh18 cells (AID 1347102); further: nearly all actives have a fitted effect of over 65% in size; further: potency means the concentration at half of the fitted maximal effect
In short: as §2

[5] = qHTS of pediatric cancer cell lines to identify multiple opportunities for drug repurposing: Primary screen for OHS-50 cells (AID 1347103); further: nearly all actives have a fitted effect of over 40% in size; further: potency means the concentration at half of the fitted maximal effect
In short: as §2

[6] = qHTS of pediatric cancer cell lines to identify multiple opportunities for drug repurposing: Primary screen for MG 63 (6-TG R) cells (AID 1347105); further: nearly all actives have a fitted effect of over 50% in size; further: potency means the concentration at half of the fitted maximal effect
In short: as §1

[7] = qHTS of pediatric cancer cell lines to identify multiple opportunities for drug repurposing: Primary screen for control Hh wild type fibroblast cells (AID 1347106);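 further: series mostly up to about 46 µM; a drop in luminescence marks cytotoxicity and a rise apparent proliferation; nearly all actives have a fitted effect of over 55% in size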
In short: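 Viability after 48 h compound treatment at 37C, 500-1,000 cells/well, read as ATP luminescence with CellTiter-Glo. Primary screens used 11-point (MIPE, 0.78 nM-46 µM) or 8-point (NPC, 0.59 nM-46 µM) final concentrations; follow-up screens used 11-point dilutions.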

[8] = qHTS of pediatric cancer cell lines to identify multiple opportunities for drug repurposing: Primary screen for Rh30 cells (AID 1347107); further: nearly all actives have a fitted effect of over 75% in size; further: potency means the concentration at half of the fitted maximal effect
In short: as §2

[9] = qHTS of pediatric cancer cell lines to identify multiple opportunities for drug repurposing: Primary screen for RD cells (AID 1347104); further: nearly all actives have a fitted effect of over 55% in size; further: potency means the concentration at half of the fitted maximal effect
In short: as §1

[10] = qHTS of pediatric cancer cell lines to identify multiple opportunities for drug repurposing: Primary screen for Rh41 cells (AID 1347108); further: nearly all actives have a fitted effect of over 70% in size; further: potency means the concentration at half of the fitted maximal effect
In short: as §1

[11] = qHTS of pediatric cancer cell lines to identify multiple opportunities for drug repurposing: Confirmatory screen for A673 cells (AID 1347110);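 further: potency means the concentration at half of the fitted maximal effect; cells exposed to compound for 48 h before the viability read; nearly all actives have a fitted effect of over 65% in size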
In short: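 Cells plated at 500-1,000/well were treated five hours later with multi-point dilutions up to 46 µM final. After two days, CellTiter-Glo was added and luminescence read.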

[12] = qHTS of pediatric cancer cell lines to identify multiple opportunities for drug repurposing: Confirmatory screen for DAOY cells (AID 1347114); further: potency means the concentration at half of the fitted maximal effect; nearly all actives have a fitted effect of over 65% in size
In short: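 Viability measured as metabolically active cells via CellTiter-Glo luminescence following 48 hours of compound exposure, 11-point dilutions in confirmatory testing. 500-1,000 cells/well plated 5 hours before dosing; controls were DMSO and 2.3 µM bortezomib.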

[13] = qHTS of pediatric cancer cell lines to identify multiple opportunities for drug repurposing: Confirmatory screen for NB-EBc1 cells (AID 1347115);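 further: cells exposed to compound for 48 h before the viability read; nearly all actives have a fitted effect of over 45% in size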
In short: as §2

Measured: Potency

CC(C)(C)c1nc(-c2cccc(NS(=O)(=O)c3c(F)cccc3F)c2F)c(-c2ccnc(N)n2)s1
inactive: [2] | [3] | [4] | [5] | [6]
active: [1] 18.7 µM

C=C[C@@H]1CN2CCC1C[C@@H]2C(O)c1ccnc2ccc(OC)cc12 (stereo partly drawn)
not listed: [9] | [10] | [11] | [12] | [13]
inactive: all other assays above

CCNC(=O)[C@H]1O[C@@H](n2cnc3c(N)nc(NCCc4ccc(CCC(=O)O)cc4)nc32)[C@H](O)[C@H]1O
not listed: [5] | [11] | [12] | [13]
inactive: all other assays above

NC(=O)c1ccc(N(C(N)=O)c2c(F)cccc2F)nc1-c1ccc(F)cc1F
not listed: [5] | [10] | [11] | [12] | [13]
inactive: all other assays above

Cn1c(=O)c(Oc2ccc(F)cc2F)cc2cnc(NC3CCOCC3)nc21
inactive: [1] | [2] | [3] | [4] | [9] | [7] | [10]

CC(=O)OCC(=O)[C@@]12OC(C)(C)O[C@H]1C[C@H]1[C@@H]3C[C@H](F)C4=CC(=O)C=C[C@]4(C)[C@@]3(F)[C@@H](O)C[C@@]12C
not listed: [5] | [10] | [11] | [12] | [13]
inactive: all other assays above

CNC1[C@H](O)C(O[C@@H]2C(O)C(O[C@H]3O[C@H]([C@@H](C)NC)CC[C@H]3N)[C@@H](N)C[C@H]2N)OC[C@]1(C)O (stereo partly drawn)
not listed: [6] | [11] | [12] | [13]
inactive: all other assays above

CC[C@H](C=C[C@@H](C)[C@H]1CC[C@H]2[C@@H]3CC=C4C[C@@H](O)CC[C@]4(C)[C@@H]3CC[C@]12C)C(C)C
not listed: [6] | [11] | [12] | [13]
inactive: all other assays above

CCC(=C(c1ccc(O)cc1)c1ccc(OCCNC)cc1)c1ccccc1
active: [1] 23.5 µM | [2] 26.4 µM | [3] 27.3 µM | [5] 21.7 µM | [9] 33.2 µM | [6] 23.5 µM

CN(C)CCOc1cc(-c2cn[nH]c2)ccc1NC(=O)C1COc2ccccc2O1 (stereo not drawn)
active: [1] 9.35 µM
inactive: [2] | [3] | [4] | [9] | [7] | [8]

CN1CCC[C@H]1CCO[C@](C)(c1ccccc1)c1ccc(Cl)cc1
inactive: [2] | [3] | [4] | [6] | [7] | [8]
active: [1] 20.9 µM | [9] 37.2 µM

CC[C@H](C)n1cc(C)c2c(C(=O)NCc3c(C)cc(C)[nH]c3=O)cc(-c3ccc(N4CCNCC4)nc3)cc21
inactive: [7]
active: [1] 1.66 µM | [2] 23.5 µM | [3] 30.6 µM | [5] 24.3 µM | [9] 4.69 µM | [6] 23.5 µM | [10] 18.7 µM

COc1cc(C=CC(=O)O)ccc1O
not listed: [5] | [11] | [12] | [13]
inactive: all other assays above

CC[C@H](CC#N)OC(=O)N[C@@H](C)c1cccc(NC(=O)Nc2ccc(-c3cnco3)c(OC)c2)c1
inactive: [4] | [10]
active: [1] 0.743 µM | [2] 0.662 µM | [3] 0.611 µM | [5] 7.69 µM

O=C(O)CCC=CCC[C@@H]1[C@H](N2CCCCC2)[C@@H](O)C[C@@H]1OCc1ccc(-c2ccccc2)cc1
active: [1] 5.9 µM | [10] 18.7 µM
inactive: [2] | [3] | [4] | [6]

CN1c2ccccc2C(=O)N2CCc3c([nH]c4ccccc34)C21 (stereo not drawn)
active: [1] 13.2 µM
not listed: [9] | [11] | [12] | [13]
inactive: all other assays above

COc1ccc(-c2cc(=O)c3c(O)cc(O[C@@H]4O[C@H](CO[C@@H]5O[C@@H](C)[C@H](O)[C@@H](O)[C@@H]5O)[C@@H](O)[C@H](O)[C@@H]4O)cc3o2)cc1O
active: [1] 16.6 µM
inactive: [2] | [3] | [4] | [5] | [6] | [7]

COc1cc2nc(-c3cc(F)ccc3O)nc(N[C@@H]3CNC[C@@H]3C(C)(C)O)c2cc1OC
active: [1] 16.6 µM | [2] 13.2 µM | [3] 27.3 µM | [4] 18.7 µM | [5] 10.9 µM | [9] 33.2 µM | [10] 23.5 µM
inactive: [7]

CCN1CCC(n2cc(CNc3cc(Cl)c4ncc(C#N)c(Nc5ccc(F)c(Cl)c5)c4c3)nn2)CC1
active: [1] 18.7 µM | [2] 14.8 µM | [3] 24.3 µM | [4] 20.9 µM | [5] 17.2 µM | [9] 18.7 µM | [8] 23.5 µM | [10] 14.8 µM
inactive: [7]

CC1(COc2ccc3c(c2)ncn3-c2ccc3cccc(N4CCC(N)CC4)c3n2)COC1
active: [2] 0.001 µM | [3] 6.11 µM | [4] 10.5 µM | [5] 13.7 µM | [9] 0.59 µM | [11] 7.37 µM | [12] 20.8 µM
inactive: [1] | [8] | [13]

CC1CCN(c2cc(N3CCN(C)CC3)ccc2NC(=O)c2cc(C#N)c[nH]2)CC1
inactive: [1] | [2] | [3] | [4] | [6] | [8]
